# From PubChem BioAssay
# Sampled rows, rich in hits. Any-hit rate of the full collection: about 8.7%.
# 12-LOX inh = Primary qHTS assay for inhibitors of human arachidonate 12S-lipoxygenase (ALOX12): Round 2; hit rate 1.1% among 580,000; Polyunsaturated fatty acid lipoxygenase ALOX12 (Homo sapiens), P18054; Potency, µM (series often up to 108 µM), without a hit: top-dose activity change, negative = inhibition, hits mostly inhibitors; purified 12hLO, xylenol orange hydroperoxide absorbance; further: on the % scale 0 is the no-effect control and ±100 the full control effect
#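 Purified human 12hLO at 150 nM in 25 mM Hepes, 0.01% Triton X-100, pH 7.0, preincubated 15 min at room temperature with compound. Reaction started with 40 uM arachidonic acid, 30 min at room temperature. Hydroperoxide measured by Fe-xylenol orange, 573/405 nm absorbance ratio.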
# Sfp PPTase inh = qHTS Assay for Inhibitors of Bacillus subtilis Sfp phosphopantetheinyl transferase (PPTase); 4'-phosphopantetheinyl transferase ffp (Bacillus subtilis), Q9F4F7; Biochemical Sfp PPTase activity, qHTS; Potency, µM, for the others: largest response in the series, negative = inhibition, most hits filed as inhibitors; hit rate 3.5% among 310,000; AID 1490, 2009;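 further: the enzyme is Sfp with the accession as filed and its product quenches rhodamine fluorescence; 0% = enzyme reaction without inhibitor and -100% = no enzyme wells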
#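 After 15 min at room temperature with compound, 15 nM Sfp received 5 uM rhodamine-CoA plus 12.5 uM BHQ-2-ybbR (50 mM Hepes pH 7.6, 10 mM MgCl2). Rate came from the fluorescence difference over 30 min, ex 525/em 598 nm.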
# BAZ2B block = qHTS Assay for Inhibitors of BAZ2B; Bromodomain adjacent to zinc finger domain protein 2B (Homo sapiens), Q9UIF8; AlphaScreen BAZ2B-H3K14Ac peptide displacement; Potency, µM (top dose mostly 114 µM), for the others: at the top dose activity change, negative = inhibition, usual class: inhibitors; hit rate 4.4% among 360,000; further: on the % scale 0 is the no-effect control and ±100 the full control effect; nearly all actives have a fitted effect of over 60% in size
#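 In this displacement format the biotinylated H3(5-23) peptide acetylated at Lys14 serves as ligand at 50 nM, with BAZ2B at 50 nM in PBS pH 7.4 containing 0.01% Tween-20. Donor and acceptor beads are 10 ug/mL final.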
# G9a block = qHTS Assay for Inhibitors of Histone Lysine Methyltransferase G9a; AID 504332, 2011; G9a H3K9 monomethylation, AlphaScreen, 2 h; Potency, µM (highest dose often 102 µM), inactives show at the top dose activity, negative = inhibition, actives largely listed as inhibitors; hit rate 8.8% among 350,000; Histone-lysine N-methyltransferase EHMT2 (Homo sapiens), Q96KQ7; further: on the % scale 0 is the no-effect control and ±100 the full control effect; nearly all actives have a fitted effect of over 75% in size
#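 Compounds were preincubated with 20 nM G9a for 15 min, after which biotinylated H3K9 peptide (500 nM) and SAM (20 uM) started a 2 h room-temperature reaction. Monomethylated product was quantified by antibody-based AlphaScreen chemiluminescence.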
# HP1b chromo inh = HTS for Inhibitors of HP1-beta Chromodomain Interactions with Methylated Histone Tails; Chromobox protein homolog 1 (Homo sapiens), P83916; AlphaScreen HP1-beta / biotin-H3K9me3 peptide binding; Potency, µM (highest dose often 114 µM), for inactives: at the top dose activity change, negative = inhibition, hits mostly inhibitors; hit rate 0.56% among 390,000; AID 540317, 2011; further: nearly all actives have a fitted effect of over 70% in size
#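 Compound inhibition of the preformed complex between 50 nM HP1-beta and 50 nM biotinylated H3K9me3 peptide was read by AlphaScreen. Buffer was PBS pH 7.4 with 0.01% Tween-20. Incubations ran 30 min at room temperature, with 10 ug/mL donor/acceptor beads.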
# JMJD2A Tudor inh = qHTS Assay for Inhibitors of JMJD2A-Tudor Domain; hit rate 4.4% among 390,000; Potency, µM (highest dose often 114 µM), for the others: at the top dose activity change, negative = inhibition, usual class: inhibitors; AlphaScreen JMJD2A-Tudor / H3K4me3 peptide binding; AID 504339, 2011; Lysine-specific demethylase 4A (Homo sapiens), O75164; further: on the % scale 0 is the no-effect control and ±100 the full control effect; nearly all actives have a fitted effect of over 50% in size
# * = called active by the depositor; ? = inconclusive; · = no result given; ! = repeats disagree; [ ] = dose if it differs, or a comment. The call rests on the fitted dose curve; in most records, active means well fitted curve in the direction sought with a large enough effect; inconclusive means small, poorly fitted or top-dose-only effect, or another doubt; inactive means no such curve, though single readings can be large; an effect the other way counts as inactive or inconclusive. Potency means the concentration at half of the fitted maximal effect.
SMILES,12-LOX inh,Sfp PPTase inh,BAZ2B block,G9a block,HP1b chromo inh,JMJD2A Tudor inh
CCOCCCn1c(N)c(C(=O)Nc2sc3c(c2C(=O)OC)CCCC3)c2nc3ccccc3nc21,5%,?,?,5.6µM*,6%,-31%
CCN(CCCNS(=O)(=O)c1ccc2c(c1)oc(=O)n2C)c1cccc(C)c1,14%[57.4 µM],-10%,-32%,14µM*,?,16µM*
Oc1ccc(C2=CCNCC2)cc1O,-17%,·,·,·,?,10µM*
O=C(Cc1ccccc1)N1Cc2ccccc2CC2(CCCCN2Cc2ccccn2)C1 (stereo not given),6%[6.33 µM],·,·,·,·,·
CC(C)c1cccc(O)c(=O)c1,14µM*!,56µM*!,56µM*,11µM*!,49%,-23%
COC(=O)C1=C(c2cccc(OCc3ccccc3)c2)C[C@@H]2CC[C@H]1N2C(=O)NCc1ccc(N(C)C)cc1,8%,·,10µM*,-7%[2.33 µM],?,20µM*
Cn1cccc1/C=C1\C(=O)NC(=O)N(Cc2ccccc2Cl)C1=O,?,-15%,·,45µM*,3%,?
CCN(CC)P(c1n(C)cc[n+]1C)N(CC)CC,?,-7%,-18%,?,?,22µM*
O=C(c1ccccn1)N1C[C@@H]2C[C@H](C1)c1ccc(NS(=O)(=O)c3cccs3)c(=O)n1C2,2%,·,·,·,·,·
C#C[C@H]1CN2CC[C@H]1C[C@@H]2CNC(=O)Nc1cccc(C(F)(F)F)c1,11%[176 µM],·,·,·,·,·
COc1cc2c(cc1O)C[C@H]1NCCc3cc4c(c-2c31)OCO4,?,-7%,22µM*,?,-2%,22µM*
O=C(NC(O)C(Cl)(Cl)Cl)c1ccco1 (stereo not given),-16%,·,·,·,·,·
N/C(=N\[N+](=O)[O-])N/N=C/c1ccc(O)cc1,-5%,-1%,-3%,3%,23%,0%
N#CCn1c(CCl)nc2ccccc2c1=O,-22%,9%,-13%,56µM*,19%,-16%
CN1CCN(Cc2cccc(OC(F)F)c2)CC1CCO (stereo not given),10%,·,·,·,·,·
CCCCCCOc1ccc(CN2CCN(CC)CC2)cc1,?,-1%,?,56µM*,0%,-31%
CCOC(=O)c1c(NC(=O)c2c(N)n(CCCOC)c3nc4ccccc4nc23)sc2c1CCCC2,8%,56µM*,-31%,4%,-10%,-14%
COc1ccc(C=C2C(=O)NC(=S)NC2=O)cc1OC,?,·,·,·,?,22µM*
C[C@H]1OC[C@@H](C[N+](C)(C)C)O1,?,9%,-29%,1.6µM*,9%,?
Cc1cccc(OCC(=O)N2CCN(Cc3ccc([N+](=O)[O-])cc3)CC2)c1,-17%,12%,-1%,0%,?,10µM*
COc1cc(/C=C/C(=O)c2c(O)n(CCc3ccccc3)c(=O)[nH]c2=O)ccc1O,-29%,-18%,11%,45µM*,16%,-9%
CC(=O)Nc1ccc2n(c1=O)C[C@H]1C[C@@H]2CN(C(=O)c2ccccn2)C1,3%[176 µM],·,·,·,·,·
CCOc1ccccc1CNCCc1ccccc1,-8%,·,·,·,·,·
Cc1ccc(Cn2nc(C)c(C(=O)NCc3cc(Cl)c4c(c3)OCCCO4)c2Cl)cc1,-14%,·,·,·,·,·
Oc1c(Cl)c(Cl)c(Cl)c(Cl)c1Cl,-29%,9%,·,·,-7%,56µM*
SMILES,12-LOX inh,Sfp PPTase inh,BAZ2B block,G9a block,HP1b chromo inh,JMJD2A Tudor inh
NC1C=CC=C(C(=O)O)C1 (stereo not given),38%,-20%,·,3.2µM*,31%,-21%
O=C(c1ccc2c(c1)OCO2)N1[C@H]2CC[C@@H]1c1cnc(-c3ccc(F)cc3)nc1C2,-21%,·,·,·,·,·
CN(CCc1ccccc1)Cc1c[nH]c2ccccc12,?,6%,?,3.2µM*,-9%,?
C=C(C)CN1CCN(Cc2ccc(OC)cc2)CC1,19%,·,·,·,·,·
O=C(c1cccs1)C1CCCN(Cc2cc3n(n2)CCNC3)C1 (stereo not given),42%,·,·,·,·,·
Fc1ccc(CC2CCOC3(CCNCC3)C2)cc1 (stereo not given),5%,·,·,·,·,·
O=C1NC[C@H]2CN(Cc3ccccc3)CCN12,-39%[176 µM],·,·,·,·,·
COCc1cn(C[C@H]2C[C@@H]3CCN2C[C@@H]3C(=O)NCc2ccccc2OC)nn1,10%[176 µM],·,·,·,·,·
CC(O)C1C=CC=CC(=O)OC2CC3OC4C5OC5(C)CCC4(COC(=O)C4OC4(C)C(O)CO1)C2(C)C31CO1 (stereo not given),32µM*,·,·,·,41%,-1%
FC(F)(F)c1ccccc1CNCCc1c[nH]c2ccccc12,0%,-9%,45µM*,22%[2.33 µM],-13%,18µM*
CCCN1CCO[C@@H]2c3cc(O)ccc3OC[C@@H]21,?,56µM*,·,·,·,·
O=C(O)c1cccc2c1NC(C(=O)O)C1CC(Sc3ccccc3[N+](=O)[O-])C(Cl)C21 (stereo not given),3.2µM*,25µM*,6.3µM*,10µM*,-93%,14µM*
COc1cc(C(=O)N2C[C@H]3C[C@@H](C2)c2cccc(=O)n2C3)cc(OC)c1OC,4%,21%,-8%,1%[12.7 µM],15%,-15%
COCCNCCOc1ccc(C(C)(C)c2ccccc2)cc1,-25%,-23%,?,11µM*,?,32µM*
CCCCCCCSc1cc(OC)c(CCNC)cc1OC,?,?,20µM*,22µM*,?,45µM*
C=C(C)CSc1nnc([C@@H](N)Cc2c[nH]c3ccccc23)o1,-6%,-36%,-28%,·,41%,-33%
Cn1cccc1/C=C1/C(=O)NC(=O)N(C(C)(C)C)C1=O,-20%,-20%,-13%,9%[12.7 µM],12%,-25%
Cc1nc(-c2cccs2)cc([C@H]2CN3CC[C@H]2C[C@@H]3CNS(=O)(=O)c2ccccc2)n1,8%,·,·,·,·,·
Cc1ccc(CC(=O)N2CCN(Cc3ccccc3)CC2)cc1,-11%,21%,-21%,-52%,58%,-10%
